Data reported in PubChem BioAssay (NCI).
About 83,000 compounds went through this panel and 20% of them were active in at least one assay; those are over-represented in the sample as a whole.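 Note: values are percent growth. 100 is the growth of untreated cells, values between 100 and 0 indicate rising inhibition; between -100 and 0 indicates cell death.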 Activity calls are given as the source filed them. Rule for the calls: active = growth percent below 10; inactive = the rest.

Experiments:
Assay in all cases: NCI-60 one-dose screen, 48 h (100 = growth as untreated, 0 = no growth, -100 = all killed)
Settings in all cases: 10 µM unless noted
[1] = test system: SR leukemia
[2] = test system: RPMI-8226 leukemia
[3] = test system: OVCAR-8 ovarian
[4] = test system: OVCAR-5 ovarian
[5] = test system: SK-OV-3 ovarian
[6] = test system: IGROV1 ovarian
[7] = test system: OVCAR-3 ovarian
[8] = test system: HS 578T breast
[9] = test system: NCI/ADR-RES ovarian
[10] = test system: T-47D breast
[11] = test system: BT-549 breast
[12] = test system: MDA-MB-435 melanoma
[13] = test system: SW-620 colon
[14] = test system: MCF7 breast
[15] = test system: HCT-116 colon
[16] = test system: HCC-2998 colon
[17] = test system: KM12 colon

Measured: growth

O=C(Nc1ccc(Oc2ccc(F)cc2)c(Cl)c1)c1cnccn1
inactive: [1] 49.3% | [2] 80.4% | [3] 71.4% | [4] 81.1% | [5] 100% | [6] 62.6% | [7] 43.6% | [8] 62.4% | [9] 40.8% | [10] 42.9% | [11] 100% | [13] 37% | [14] 29.7% | [15] 58.7% | [16] 76.3% | [17] 27.5%
active: [12] -2.8%

CC1=CCc2ccccc21
inactive: [1] 98.6% | [2] 95% | [3] 101% | [4] 102% | [5] 101% | [6] 88.5% | [7] 106% | [8] 98.3% | [9] 98.1% | [10] 96.8% | [11] 93.5% | [12] 106% | [13] 95.6% | [14] 90.5% | [15] 101% | [16] 108% | [17] 103%

CC1(C)CC[C@]2(C(=O)O)CC[C@]3(C)C(=CC[C@@H]4[C@@]5(C)C/C(=C/c6ccco6)C(=O)C(C)(C)[C@@H]5CC[C@]43C)[C@@H]2C1
inactive: [1] 21.7% [100 µM]
active: [2] 0.316% [100 µM] | [3] 9.39% [100 µM] | [4] -64.2% [100 µM] | [5] 0.149% [100 µM] | [6] -38.7% [100 µM] | [7] -70% [100 µM] | [8] -5.24% [100 µM] | [9] -12.6% [100 µM] | [10] -0.554% [100 µM] | [11] -27.2% [100 µM] | [12] -70.6% [100 µM] | [13] -32.8% [100 µM] | [14] -8.44% [100 µM] | [15] -71.8% [100 µM] | [16] -58.1% [100 µM] | [17] -65.9% [100 µM]

Cc1nc(Cl)cc(N(c2cc(Cl)nc(C)n2)c2ncc(C(=O)Nc3c(C)cccc3Cl)s2)n1
inactive: [1] 86.9% | [2] 50.8% | [3] 63.1% | [4] 38.5% | [5] 39.8% | [7] 49.9% | [9] 59.3% | [10] 23.5% | [11] 93.3% | [12] 71.8% | [13] 96.6% | [14] 53.3% | [15] 19.1% | [16] 80.7% | [17] 79.7%
active: [6] -22% | [8] -1.46%

C=C(C)[C@@H]1CC[C@]2(COCCCN)CC[C@]3(C)[C@H](CC[C@@H]4[C@@](C)(CCCNCCCN)[C@H](C(=C)C)CC[C@]43C)[C@@H]12
active: [2] -53.4% [100 µM] | [3] -56.7% [100 µM] | [4] -63.6% [100 µM] | [5] -60.4% [100 µM] | [6] -58.6% [100 µM] | [7] -53.3% [100 µM] | [8] -39.2% [100 µM] | [9] -53.6% [100 µM] | [10] -60.6% [100 µM] | [11] -43.2% [100 µM] | [12] -68.5% [100 µM] | [13] -67% [100 µM] | [14] -47.9% [100 µM] | [15] -31.7% [100 µM] | [16] -55% [100 µM] | [17] -62.5% [100 µM]
inactive: [1] 44.4% [100 µM]

C=C(C)[C@@H]1CC[C@]2(C)[C@H](CC=C3[C@@H]4[C@@H](C)[C@H](C)CC[C@]4(C(N)=O)CC[C@]32C)[C@@]1(C)CCC#N
active: [2] -21.1% [100 µM] | [3] 3.49% [100 µM] | [4] 1.03% [100 µM] | [5] 5.31% [100 µM] | [6] 7.81% [100 µM] | [7] -53.6% [100 µM] | [8] 5.08% [100 µM] | [9] -32% [100 µM] | [10] 5.58% [100 µM] | [11] -25.4% [100 µM] | [12] 1.04% [100 µM] | [13] 7.86% [100 µM] | [14] 2.14% [100 µM] | [15] -43.8% [100 µM] | [16] -22.4% [100 µM] | [17] -46.4% [100 µM]
inactive: [1] 30.2% [100 µM]

CCN(CC)c1ccc2cc(C(Nc3ccc(Cl)cc3)c3nnnn3C(C)(C)C)c(=O)oc2c1 (stereo unspecified)
inactive: [1] 101% | [2] 88.4% | [3] 89.9% | [4] 90.2% | [5] 105% | [6] 93.6% | [7] 94.4% | [8] 89.4% | [9] 97.7% | [10] 71.7% | [11] 103% | [12] 87.8% | [13] 100% | [14] 74.2% | [15] 92% | [16] 105% | [17] 88.7%

COC(=O)[C@]1(C)CC[C@]2(C)CC[C@]3(C)C(=CC(=O)[C@@H]4[C@@]5(C)CCC(=O)NC(C)(C)[C@@H]5CC[C@]43C)[C@@H]2C1
inactive: [1] 32.7% [100 µM]
active: [2] -44.5% [100 µM] | [3] -39.8% [100 µM] | [4] -60.8% [100 µM] | [5] -16.8% [100 µM] | [6] -55.5% [100 µM] | [7] -70.4% [100 µM] | [8] -30.4% [100 µM] | [9] -71.9% [100 µM] | [10] -10.7% [100 µM] | [11] -78.6% [100 µM] | [12] -48.8% [100 µM] | [13] -54.8% [100 µM] | [14] -49.7% [100 µM] | [15] -72.5% [100 µM] | [16] -89.2% [100 µM] | [17] -80.1% [100 µM]
